Bioassay records (PubChem BioAssay)
Vaccinia mCherry – inhibitors of vaccinia virus infection (mCherry reporter signal); Vaccinia virus mCherry reporter infection, fluorescence; Potency, µM (titrated, usually from 36.5 µM), without a hit: top-dose activity change, negative = inhibition, actives largely listed as inhibitors; 310,000 compounds, 0.63% hits; AID 720579; calls by dose curve; tested in A549 cells; also: nearly all actives have a fitted effect of over 35% in size
FMDV inh – foot and mouth disease virus antiviral activity | Potency, µM (highest dose often 57.9 µM), for inactives: top-dose activity change, negative = inhibition, hits mostly inhibitors | 410,000 compounds, 1.2% hits | FMDV antiviral cell-based qHTS; calls by dose curve; tested in HEK293T cells; also: read-out not given here; nearly all actives have a fitted effect of over 45% in size
Sm TGR inh – S. mansoni TGR enzyme inhibition. Q962Y6. AID 485364. Potency, µM (doses to about 114 µM), inactives show at the highest dose activity change, negative = inhibition, usual class: inhibitors. purified TGR, DTNB reduction, TNB absorbance 405 nm. 360,000 compounds, 3% hits; active = well fitted inhibition curve with a large enough effect; inconclusive = small, poorly fitted or top-dose-only effect; inactive = no such curve, though single readings can be large or run the other way; also: nearly all actives have a fitted effect of over 60% in size
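TGR 20 nM + NADPH 100 uM (dispensed conc.), cpd preinc 15 min RT; start with NADPH (500 uM addition) then DTNB (15 mM addition). Kinetic TNB absorbance, 405 nm filter. Four-parameter Hill fit across titration.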
Vaccinia Venus – vaccinia inhibition (Venus reporter). 330,000 compounds, 0.46% hits. Potency, µM (doses to about 36.5 µM), for inactives: top-dose activity change, negative = inhibition, actives largely listed as inhibitors. Vaccinia virus Venus reporter expression, fluorescence. AID 720580; calls by dose curve; tested in A549 cells; also: nearly all actives have a fitted effect of over 30% in size
Marburg entry inh – inhibitors of Marburg virus binding or cell entry | Potency, µM (series often up to 37.8 µM), for inactives: at the highest dose activity change, negative = inhibition, most hits filed as inhibitors | Marburg virus pseudotyped entry inhibition, cell reporter | AID 540276 | 300,000 compounds, 1.8% hits; calls by dose curve; tested in HEK293 cells
LASV entry inh – inhibitors of Lassa virus binding or cell entry; Potency, µM (doses to about 37.9 µM), inactives show top-dose activity change, negative = inhibition, hits mostly inhibitors; AID 540256; 300,000 compounds, 1.2% hits; Lassa virus pseudotype entry inhibition, cell reporter; calls by dose curve; tested in HEK293 cells; also: nearly all actives have a fitted effect of over 50% in size
The depositor's hits bear a star; i = inactive; ? = inconclusive; nt = no result given; [ ] = another dose, or the depositor's remark. Rows were chosen to be rich in hits. Some 5.4% of all compounds tested hit in one or more screens of this group. % is scaled to controls: 0 for no effect and ±100 for the full control effect; potency is read from the fitted curve at half-maximal effect.

SMILES	Vaccinia mCherry	FMDV inh	Sm TGR inh	Vaccinia Venus	Marburg entry inh	LASV entry inh
Cc1ccc(-n2ncc3c(N4CCCCC4)ncnc32)cc1Cl	-5.1%	25.1µM*	-2.5%	-2.6%	nt	?
N#CC1=C(N)Oc2c(ccc3ccccc23)C1c1cccs1 (configuration not stated)	?	-16.3%	35.5µM*	?	?	?
Cc1c(C#N)c(O)[nH]c(=O)c1N=Nc1ccc(S(N)(=O)=O)cc1	i	-5.9%	?	5.6%	3.5%[46.1 µM]	-0.4%[46.1 µM]
CC(=O)Nc1ccc(NS(=O)(=O)c2ccccc2)c2ccccc12	-28.3%	-7.1%	0.3%	-1.2%	3.8%[46.1 µM]	-0.3%[46.1 µM]
COc1ccc(CN2CCCC(CO)(Cc3cccc(Cl)c3)C2)cc1OC (configuration not stated)	i	0.0%	3.8%	-14.9%	?	-41.6%[46.1 µM]
Cc1ccc(NC(=O)Cn2cnc3onc(-c4ccc(F)cc4)c3c2=O)c(Cl)c1	-8.7%	-23.5%	26.2%	-6.5%	nt	6.7%[46.1 µM]
COc1ccc(CCNC(=O)CCCCn2c(=O)c3ccccc3n(Cc3ccccc3Cl)c2=O)cc1OC	?	?	3.8%	?	-11.0%[46.1 µM]	-8.4%[46.1 µM]
Cc1ccc(NCC(=O)N/N=C\c2ccc([N+](=O)[O-])o2)cc1	11.2µM*	nt	?	?	?	-29.3%
COc1ccccc1Cc1nc2ccccc2nc1SCC(=O)N1CCC(C)CC1	-7.1%	-10.9%	-4.2%	-11.4%	nt	-8.6%[46.1 µM]
O=C(NCc1ccco1)c1cnn2c1N[C@@H](c1ccccc1)C[C@@H]2C(F)(F)F	nt	nt	nt	nt	-0.4%	nt
CC(C)C[C@H](N)CSSC[C@@H](N)CC(C)C	nt	nt	nt	nt	1.26µM*	nt
COc1cc(=O)n2c(c1C(=O)N(C)Cc1nonc1C)CCN(CC1CC=CCC1)CC2 (configuration not stated)	i	4.6%	nt	-15.6%	nt	nt
CCN(CC)S(=O)(=O)c1ccc(Oc2ccc(S(=O)(=O)N(CC)CC)cc2)cc1	nt	?	-16.4%	nt	?	14.6µM*
CC(=O)Nc1ccc2c(c1)C(=O)c1ccccc1C2=O	-7.7%	57.0%	3.7%	-5.1%	3.3%	4.1%
COc1ccc(CNC(=O)c2cc3c(=O)n(Cc4ccco4)ccc3nc2C)cc1	-4.9%	-12.6%	?	-12.5%	nt	?
COc1ccc(CNC(=O)c2cc3c(C)nc4ccccc4c3o2)c(OC)c1	-18.9%	?	0.9%	?	nt	nt
Cc1cccc(-c2nnc(SCCC(=O)N3CCOCC3)o2)c1	-16.8%	-19.5%	0.6%	-18.6%	3.0%	?
Cc1cc(C)cc(NS(=O)(=O)c2cnc(Cl)c(Cl)c2)c1	nt	14.5%	28.2%	?	2.3%	1.0%
Oc1ccc(/C=N/N(c2ccccc2)c2ccccc2)c(O)c1O	nt	nt	39.8µM*	nt	nt	nt
O=C(CCc1ccc(S(=O)(=O)N2CCOCC2)cc1)N/N=C/c1ccc(F)cc1F	i	14.9%	-0.6%	-23.2%	?	?
Cc1c(-c2ccc(Cl)cc2)c(=O)oc2c(CN3CCN(C)CC3)c(O)ccc12	-16.5%	-21.2%	3.1%	-21.8%	nt	21.3%[46.1 µM]
CC1(N2CCCCC2)CC2(O)C(=[N+]1[O-])CCC/C2=N\O (configuration not stated)	-1.4%	2.6%	50.1µM*	9.9%	-15.6%[46.1 µM]	8.0%
Cc1ccc(CN2CCOc3ccc(C(C)(O)COc4ccccc4)cc3C2)o1 (configuration not stated)	-8.6%	-8.9%	nt	7.2%	nt	nt
CC(=NNC(=S)Nc1cccc(Cl)c1)c1ccccn1	2.82µM*	-9.1%	nt	?	0.199µM*	1.12µM*
Cn1c2ccccc2c2cc(C(=O)NNC(=O)CCl)sc21	-1.2%	15.8µM*	39.8µM*	-5.8%	?	-18.5%
SMILES	Vaccinia mCherry	FMDV inh	Sm TGR inh	Vaccinia Venus	Marburg entry inh	LASV entry inh
COc1ccc(Cl)cc1NC(=O)CN(C)C1CCCCC1	i	-26.5%	3.4%	-25.5%	?	-16.5%
COc1ccc(-c2nc3n(n2)C(=O)C[C@@H](c2ccco2)S3)cc1	nt	nt	nt	nt	9.9%	nt
COc1ccccc1CNC(=O)c1c2c(nc3ccccc13)C(=O)N(C1CCCCC1)C2	-14.7%	-20.3%	4.6%	-2.2%	nt	11.1%[46.1 µM]
COc1ccc(C(=O)N=c2nc(-c3ccccc3)n(-c3ccccc3)s2)cc1	21.5%	nt	nt	-7.8%	nt	nt
CCOC(=O)C1CCCN(CC(=O)Nc2c(F)c(F)c(F)c(F)c2F)C1 (configuration not stated)	-8.8%	5.1%	0.0%	5.2%	3.9%	16.8%
O=C(Cc1ccccc1)N/N=C/c1ccc(OC(=O)/C=C\c2ccco2)cc1	nt	26.2%	35.5µM*	nt	24.7%	-6.8%
O=S1(=O)NC2c3ccccc3CC2O1 (configuration not stated)	-11.0%	-0.4%	25.1µM*	-18.0%	nt	nt
COCCN1C=C(C(=O)OC)C(c2cc(Br)c(OC)c(OC)c2)C(C(=O)OC)=C1	nt	-24.8%	0.9%	?	-22.8%	11.2µM*
O=C(CC1C(=O)NCCN1Cc1ccccc1C(F)(F)F)NC1CCCCC1 (configuration not stated)	nt	-1.9%	39.8µM*	nt	nt	nt
Cc1oc(-c2cccc(Cl)c2)nc1CN1CCCC(C(=O)NCc2ccc(Cl)cc2)C1 (configuration not stated)	-2.4%	?	1.7%	-18.0%	1.2%[46.1 µM]	24.2%[46.1 µM]
CN(C)CCCn1c2c3ccccc3ccc2c2oc(=O)c3ccccc3c21	22.4µM*	-8.3%	nt	?	?	?
CCN(CC)c1ccc(C(=O)OCC(=O)Nc2ccccc2-c2ccccc2)cc1	nt	17.8µM*	5.3%	nt	?	?
CCOC(=O)C1CCCN(C(c2ccccn2)c2c(C)[nH]c3ccccc23)C1 (configuration not stated)	i	5.4%	0.316µM*	0.7%	2.2%[46.1 µM]	-2.8%
COc1ccc(N2C(=O)[C@@H]3[C@H](C2=O)[C@H]2c4ccccc4C=CN2[C@@H]3C(=O)Nc2ccccc2)cc1	nt	29.5%	0.0%	nt	-11.1%	15.1%
O=C(Nc1cccnc1)c1ccc(N2CCCC2)c([N+](=O)[O-])c1	-13.6%	44.5%	-29.2%	-10.7%	22.1%[46.1 µM]	12.0%
O=C(O)CCc1ccc(-c2ccc(F)cc2)n1CC1CCCO1 (configuration not stated)	nt	5.6%	?	nt	26.8%	10.0%
Cc1ccc(C)c(N(CC(=O)Nc2cc(Cl)ccc2Oc2ccccc2)S(C)(=O)=O)c1	nt	-24.0%	8.7%	?	12.6µM*	?
CCCN1C(=O)S/C(=C/c2ccc(N3CCOCC3)o2)C1=O	?	30.3%	1.41µM*	80.2%	-5.6%[46.1 µM]	18.0%[46.1 µM]
O=C(O)c1ccc2cccc(O)c2n1	3.4%	1.4%	-8.6%	-5.5%	0.0%[14.2 µM]	22.6%
Cc1nc2cc(NC(=O)[C@@H]3C[C@@H](Sc4ccccn4)CN3Cc3ccccc3)ccc2s1	-13.9%	20.7%	nt	-4.1%	nt	nt
CC(=O)CSc1ccc(-c2nc3ccccc3[nH]2)cn1	-14.6%	-76.3%	-6.9%	-18.0%	6.31µM*	?
OCCN1CCN(Cc2ccc3c(c2)CN(Cc2cccn2-c2ccccn2)CCO3)CC1	-10.4%	-11.8%	nt	-13.4%	nt	nt
